Compound activity deposited in PubChem by several laboratories.
TMEM16A inh – TMEM16A chloride channel inhibitors, primary screen, cell-based, HTS; Anoctamin-1 (Mus musculus), Q8BHY3; HEK293 TMEM16A/YFP iodide influx fluorescence, ionomycin; normalized B-score (activity score, 25-100; higher = stronger inhibition) at 10 µM; actives 1.2% (n = 310,000); AID 588511, 2011;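 active = ratio plate-corrected score three or more library SD toward inhibition, starting fluorescence score within five deviations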;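 also: score derived from kinetic fluorescence span divided by baseline fluorescence per well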
NTR1 agonist – agonists of human NTR1, primary screen, imaging, U2OS cells, beta-arrestin-GFP, high content | activation, % at 20 µM | Neurotensin receptor type 1 (Homo sapiens), P30989 | NTR1-U2OS beta-arrestin-GFP spot imaging, agonist mode | actives 0.17% (n = 330,000);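 active = activation at or above 40% of the spot to cytoplasm intensity ratio, with at least 20 cells analyzed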;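 also: 0% = DMSO without peptide and 100% = 100 nM NTR1 peptide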
Target sequence (P30989 whole entry, looked up): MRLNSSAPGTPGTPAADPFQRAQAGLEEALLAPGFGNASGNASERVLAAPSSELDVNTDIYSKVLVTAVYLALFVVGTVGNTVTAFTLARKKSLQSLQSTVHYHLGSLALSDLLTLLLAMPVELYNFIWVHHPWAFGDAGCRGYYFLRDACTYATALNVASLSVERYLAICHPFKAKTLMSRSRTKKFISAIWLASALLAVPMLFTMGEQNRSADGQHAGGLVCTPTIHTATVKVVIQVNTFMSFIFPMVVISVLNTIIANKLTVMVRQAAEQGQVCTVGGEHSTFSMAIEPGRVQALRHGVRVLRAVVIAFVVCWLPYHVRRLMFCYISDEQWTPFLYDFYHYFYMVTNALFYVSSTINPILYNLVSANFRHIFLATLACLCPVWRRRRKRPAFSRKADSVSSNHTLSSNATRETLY
MEKK2 mut-MEK5 – MEK5 binding signal on mutant MEKK2 PB1, primary screen, biochemical, multiplex bead flow cytometry, Alexa488-MEK5 | actives 0.35% (n = 290,000) | percent response, % at 10 µM | Alexa488-MEK5 binding to MEKK2 mutant; in the data active = percent response above about 24%, passing the limit was not always enough
MEKK2 WT-MEK5 – modulators of MEK5 binding to wildtype MEKK2, primary screen, biochemical, multiplex bead flow cytometry, Alexa488-MEK5; Mitogen-activated protein kinase kinase kinase 2 (Homo sapiens), Q9Y2U5; Alexa488-MEK5 binding to MEKK2 WT; actives lie on both sides; binding response (% of control), % at 10 µM; actives 1.1% (n = 290,000); AID 1531, 2009; in the data active = binding response below about 67% or above about 130%
MEKK3 PB1 HTS – modulators of MEKK3-MEK5 PB1 binding, primary screen, biochemical, wildtype MEKK3, multiplex bead flow cytometry, Alexa488-MEK5. actives 1.4% (n = 290,000). binding response (% of control), % at 10 µM. Mitogen-activated protein kinase kinase kinase 3 (Homo sapiens), Q99759. bead-based flow cytometry, Alexa488-MEK5 binding to MEKK3; actives lie on both sides; 0 = blocked by unlabeled MEK5, 100 = vehicle;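 active = binding response more than 3 SD above or below the average of its plate-row segment, actives on both sides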;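 also: Alexa488 bead fluorescence after subtracting the streptavidin-only scavenger bead signal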
ANO1 activ – TMEM16A chloride channel activators or potentiators, primary screen, cell-based, HTS; B-score at 10 µM; Anoctamin-1 (Mus musculus), Q8BHY3; HEK293 TMEM16A/YFP-H148Q/I152L, iodide quench fluorescence; hits give low values; actives 0.3% (n = 340,000);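 active = fluorescence-ratio B-score plate-corrected deviation score at least 3 library SD below zero, with starting fluorescence score within 5 deviations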;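 also: channel opened by trigger with iodide after compound preincubation; score built on the fluorescence ratio of max minus min over baseline; more negative score means more quench and so TMEM16A activation or potentiation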
MEKK2wt confirm – modulators of MEK5 binding to wildtype MEKK2, confirmation, biochemical, single concentration, multiplex bead flow cytometry; shares compounds with MEKK3 PB1 HTS; Alexa488-MEK5 binding to MEKK2 WT; actives lie on both sides; binding response (% of control), % at 10 µM; actives 2.4% (n = 5,900); in the data active = binding response below about 16% or above about 210%; inactive = in between
MEKK2mut confirm – mutant MEKK2 PB1-MEK5 binding signal retest – biochemical, single concentration, multiplex bead flow cytometry, confirmation | actives 2% (n = 5,900) | Alexa488-MEK5 binding to MEKK2 mutant | percent response, % at 10 µM | shares compounds with MEKK3 PB1 HTS; in the data active = percent response mostly above about 71%, no sharp cut-off; inactive = mostly below about 38%;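 also: higher means compound restores mutant binding toward wildtype level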
MEKK3 confirm – MEKK3 wild-type PB1 binding to MEK5, inhibitors, confirmation, biochemical, bead multiplex flow cytometry, single concentration, wildtype. Alexa488-MEK5 binding to MEKK3; hits give low values. AID 1894, 2009. actives 1.8% (n = 5,900). binding response (% of control), % at 10 µM. shares compounds with MEKK3 PB1 HTS;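 active = binding response below 72% of control, or above a set upper limit, though filed actives all read lower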;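 also: 100% = DMSO only wells and 0% = binding blocked by excess unlabeled MEK5; lower values mean stronger disruption of MEK5 binding to MEKK3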
Active calls of the source: *; i = inactive; nt = no result given; [ ] = dose if it differs, or a comment. Only some compounds are listed: those with a hit (about 3.4% of all), similar ones and a draw of the others.

SMILES	TMEM16A inh	NTR1 agonist	MEKK2 mut-MEK5	MEKK2 WT-MEK5	MEKK3 PB1 HTS	ANO1 activ	MEKK2wt confirm	MEKK2mut confirm	MEKK3 confirm
OCCNCc1cc(Br)ccc1OCc1ccc(Cl)cc1Cl	nt	nt	35*	145*	110	i	127	17	105
C#CCOCCOCCOCCNc1nc(N2CCN(C(=O)[C@H]([C@@H](C)CC)n3cc([C@@H](N)CC(C)C)nn3)CC2)nc(N2CCN(C(=O)[C@H](Cc3ccc(O)cc3)n3cc([C@@H](N)C(C)CC)nn3)CC2)n1 (some centres undefined)	i	-5	21	156*	106	i	129	15	103
C#CCOCCOCCOCCNc1nc(N2CCN(C(=O)[C@H](CCCCN)n3cc([C@@H](N)C(C)CC)nn3)CC2)nc(N2CCN(C(=O)[C@H](Cc3cc4ccccc4[nH]3)n3cc([C@@H](N)CC(C)C)nn3)CC2)n1 (some centres undefined)	i	4	93*	237*	111	-18*	137	21	102
O=C(Nc1cccc(CNCCc2c[nH]c3ccccc23)c1)c1ccccc1Cl	i	4	32*	150*	110	i	133	11	103
COc1ccc(OCC(=O)NCCCNC(=O)COc2ccc(OC)cc2)cc1	nt	0	nt	nt	nt	i	nt	nt	nt
Cc1ccc(C(=O)NCCc2ccc(S(=O)(=O)N3CCCC3)cc2)cc1	i	0	0	98	100	i	nt	nt	nt
CCOC(=O)N1CCN(C(=O)CSc2nc3c(cnn3-c3ccc(Cl)cc3)c(=O)[nH]2)CC1	i	4	9	110	110	i	nt	nt	nt
CSc1ccc2c(c1)C(N1CCN(C)CC1)Cc1ccccc1S2 (centres undefined)	i	7	8	150*	108	i	162	49	108
Nc1ccc(Nc2ccccc2N)cc1	i	2	-3	69	60*[inhibitor]	i	78	7	60*
CCC(=O)Oc1ccc(C(=O)Nc2c[nH]c(=O)[nH]c2=O)cc1	i	-2	-1	92	69*[inhibitor]	i	97	-5	103
O=S(=O)(c1ccccc1)c1ccc(N2CCCCCC2)cc1	i	1	6	102	100	i	nt	nt	nt
O=C(c1ccc(S(=O)(=O)N2CCCCCC2)cc1)N1CCN(c2ccccc2F)CC1	i	2	6	101	105	i	nt	nt	nt
O=C(O)c1cccc(-n2nnnc2SCc2ccccc2Cl)c1	i	-1	4	104	103	i	nt	nt	nt
O=C(/C(=N/N=C/c1ccc(O)c(O)c1O)c1ccccc1)c1ccccc1	i	6	0	104	136*	i	96	-9	101
Cc1ccc(CN2CCNC(=O)C2CC(=O)NC2CCCCCC2)cc1 (centres undefined)	i	-1	24*	127	108	i	143	36	107
CCN(CC(=O)Nc1ccc2c(c1)OCCO2)C(=O)c1ccc([N+](=O)[O-])s1	nt	-1	nt	nt	nt	nt	nt	nt	nt
COc1cc(C(=O)OCC(=O)NCc2ccco2)cc(OC)c1OC	i	0	3	103	101	i	nt	nt	nt
CCOC(=O)c1ccc(NC(=O)Cn2nnc(-c3ccccc3)n2)cc1	i	0	11	134*	120	i	107	2	104
CCOC(=O)N1CCN(C(=O)c2ccc(Cl)c(NC(=O)c3cccs3)c2)CC1	nt	1	nt	nt	nt	i	nt	nt	nt
O=C(NC1=NCCS1)C1COc2ccccc2O1 (centres undefined)	i	-2	-8	-1.0*[inhibitor]	1.0*[inhibitor]	i	98	1	99
Cc1ccc(/C=C2\SC(=S)N(CC3CCCO3)C2=O)o1 (centres undefined)	i	1	-17	61	93	i	nt	nt	nt
C[C@@H](CN1C2=NC[C@H](C)N2C[C@H]1Cc1ccc(O)cc1)NC(=O)CCC1CCCCC1	i	-2	15	120	103	i	nt	nt	nt
CC1(c2ccc(OC(F)F)cc2)NC(=O)N(CC(=O)Nc2ccc3[nH]c(=O)[nH]c3c2)C1=O (centres undefined)	i	1	nt	nt	nt	i	nt	nt	nt
COc1cc2c(cc1NC(=O)CCC(=O)O)oc1ccccc12	i	-1	0	106	101	i	nt	nt	nt
CN1CCC/C1=C/C=C1\SC(=S)NC1=O	i	nt	1	112	151*	i	103	-2	105
SMILES	TMEM16A inh	NTR1 agonist	MEKK2 mut-MEK5	MEKK2 WT-MEK5	MEKK3 PB1 HTS	ANO1 activ	MEKK2wt confirm	MEKK2mut confirm	MEKK3 confirm
CC1(C)Oc2ccc(NC(=O)c3ccco3)cc2O1	i	-1	-1	99	103	i	nt	nt	nt
CCN(CC)CCCNC(=O)c1cc2c(Cl)nc3ccccc3c2s1	i	0	54*	152*	105	i	130	15	108
COc1cc(CN(C)CC2CCCN(CCc3cccc(C(F)(F)F)c3)C2)ccc1O (centres undefined)	i	3	28*	156*	115	i	120	10	99
COc1ccccc1C(CCNCc1ccccc1)c1ccc(OC(C)C)cc1 (centres undefined)	i	8	24*	158*	110	i	148	30	108
COc1cc(/C=N/NC(=O)/C(=C\c2ccc3c(c2)OCO3)NC(=O)c2ccccc2)ccc1O	i	0	1	103	142*	i	104	5	107
Cc1c(C2(O)CCCCC2)[nH]c2cc(C(F)(F)F)ccc12	nt	9	nt	nt	nt	i	nt	nt	nt
CN(C)CCCN(C(=O)CCOc1ccccc1)c1nc2ccc(F)cc2s1	nt	nt	7	143*	108	i	126	10	105
CSc1ccccc1C(=O)C1CCCN(S(=O)(=O)c2c(C)noc2C)C1 (centres undefined)	i	-1	-2	98	101	i	nt	nt	nt
O=C(O)c1c(-c2ccc(Cl)cc2)cn2ccccc12	i	1	-8	89	96	i	nt	nt	nt
CCCCCOc1ccc(C2NC(=O)NC2=O)cc1 (centres undefined)	i	-2	13	113	110	i	nt	nt	nt
CCCOc1ccc(C(=O)NCC(c2cccs2)N(C)C)cc1OC (centres undefined)	i	0	7	108	146*	i	118	17	104
